HEK293 tox = cytotoxic compounds in HEK 293 cells. Potency, µM (top dose mostly 115 µM), actives largely listed as inhibitors. HEK 293 viability, ATP luminescence (CellTiter-Glo), 48-72 h. 94,000 compounds, 6.6% hits. AID 1345083; also: nearly all actives have a fitted effect of over 60% in size
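HEK 293 seeded at 250 cells/well receive compound via pintool. After 48 or 72 hr at 37 degree Celsius, 5% CO2 and 95% humidity, CellTiter-Glo is dispensed and luminescence read following 10 min at room temperature.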
NIH3T3 tox = kills NIH 3T3 cells; 94,000 compounds, 4.3% hits; Potency, µM (highest dose often 96.7 µM), usual class: inhibitors; NIH 3T3 viability, CellTiter-Glo ATP luminescence, 48-72 h; AID 1345082; also: nearly all actives have a fitted effect of over 55% in size
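Cytotoxicity was measured by CellTiter-Glo ATP luminescence after 48 or 72 h compound exposure at 37 °C. Mouse NIH 3T3 fibroblasts were seeded at 400 cells/well and dosed by 23 nL pin transfer.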
GPT2 inhibitor = inhibitors of human GPT2 alanine aminotransferase; Recombinant GPT2, coupled pyruvate oxidase/HRP Amplex Red fluorescence; Potency, µM (titrated, usually from 57.7 µM), actives largely listed as inhibitors; 100,000 compounds, 0.25% hits; AID 1671188; also: nearly all actives have a fitted effect of over 60% in size
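Recombinant GPT2 (10ng/uL) with 250uM a-KG and 2mM L-alanine, 30 min at room temperature, in HEPES pH 7.5 buffer. Pyruvate detected by pyruvate oxidase/HRP/Amplex Red fluorescence after 30 min in the dark; AOA (50uM) as positive control.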
Luciferase inh = blocks purified firefly luciferase enzyme activity. AID 1347043. purified P. pyralis luciferase, luminescence, biochemical. 76,000 compounds, 2.5% hits. Potency, µM (titrated, usually from 115 µM), hits mostly inhibitors; also: nearly all actives have a fitted effect of over 65% in size
Target sequence (P08659 whole entry, looked up): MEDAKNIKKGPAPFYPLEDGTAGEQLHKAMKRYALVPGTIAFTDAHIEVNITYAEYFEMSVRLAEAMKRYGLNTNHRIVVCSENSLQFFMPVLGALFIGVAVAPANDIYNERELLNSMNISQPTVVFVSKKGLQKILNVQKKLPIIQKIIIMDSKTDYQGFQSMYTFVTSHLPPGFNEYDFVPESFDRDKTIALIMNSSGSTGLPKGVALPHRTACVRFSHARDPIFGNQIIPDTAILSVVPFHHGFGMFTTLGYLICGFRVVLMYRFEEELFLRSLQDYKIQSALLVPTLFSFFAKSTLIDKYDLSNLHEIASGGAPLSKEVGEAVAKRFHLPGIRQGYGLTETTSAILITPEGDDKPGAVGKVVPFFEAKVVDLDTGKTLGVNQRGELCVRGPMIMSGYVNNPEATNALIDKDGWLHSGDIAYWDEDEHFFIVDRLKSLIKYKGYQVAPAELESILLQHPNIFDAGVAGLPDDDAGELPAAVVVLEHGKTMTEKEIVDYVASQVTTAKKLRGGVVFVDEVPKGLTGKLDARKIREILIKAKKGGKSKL
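Biochemical qHTS: compound (6-point titration) added to 10uM D-luciferin plus 10uM ATP in Tris acetate pH 7.5 buffer with Mg, Tween-20 and BSA, then purified enzyme at 10nM; light output imaged.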
hNpr1 antagonist = human Npr1 receptor antagonism. P16066. Potency, µM (doses to about 46.3 µM), hits mostly inhibitors. 76,000 compounds, 1.6% hits. HEK293 hNpr1 GloSensor cGMP, ANP-stimulated luminescence. AID 1347048; calls by dose curve; also: nearly all actives have a fitted effect of over 60% in size
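HEK293 cells stably expressing human Npr1 and cGMP GloSensor pGS-40F, loaded 2 h with 2% GloSensor reagent, given compound 30 min at room temperature. Luminescence read before and 20 min after 0.1 nM hNppA.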
Numbers stand for hits; 0 = inactive; ? = inconclusive; - = no result given; ! = not confirmed by another sample. Most compounds without a hit are left out; they make up all but 10% or so of the library. Unless noted, calls follow the shape of the dose curve; as a rule, active = well fitted curve in the direction sought with a large enough effect; inconclusive = small, poorly fitted or top-dose-only effect, or another doubt; inactive = no such curve, though single readings can be large; an effect the other way counts as inactive or inconclusive.

SMILES	HEK293 tox	NIH3T3 tox	GPT2 inhibitor	Luciferase inh	hNpr1 antagonist
Cc1ccc(Nc2ccnc(N3CCCC(C(=O)N4CCCC4)C3)n2)cc1 (centres undefined)	?	28µM	0	-	-
Cc1cccc(-c2noc([C@@H]3Cc4nc[nH]c4CN3C(=O)Nc3cccc(C#N)c3)n2)c1	89µM	63µM	0	35µM	0
CCc1nc2c(c(-c3ccc(Cl)cc3)n1)CN(Cc1ccc(OC(F)(F)F)cc1)CC2	?	25.1µM	0	0	0
COc1ccc(C(=O)N2CCC3(CC2)OC(=O)N(Cc2ccc(O)cc2)C3(C)c2ccccc2)cn1 (centres undefined)	?	?	0	0	0
Cc1cc(F)ccc1OC1CN(C(=O)c2ccccn2)C1	?	?	?	50.1µM	0
CN(C)c1cccc(-c2cnc(Nc3cccnc3)c3c2CCO3)c1	63µM	50µM	0	40µM	?
Cc1ccc(Nc2ccnc(N3CCCC(C(=O)NCc4ccc5c(c4)OCO5)C3)n2)cc1 (centres undefined)	7.94µM	12.6µM	0	-	-
CCOc1ccc(CC(=O)N2CCCN(S(C)(=O)=O)c3ccccc32)cc1OCC	0	0	0	0	0
CC(C)(C)c1ccc(C(=O)Nc2nc3c(s2)C[C@@H]2[C@](C)(CO)[C@H](O)CC[C@@]2(C)[C@@H]3CC(=O)N2CCC(C(N)=O)CC2)cc1	?	28µM	?	?	0
Cc1ccccc1CN1Cc2nc(-c3ccc4c(c3)OCO4)ccc2OCC1=O	35µM	?	0	0	0
O=C(NCc1cccnc1)C1CCCN(Cc2cccc(-c3ccc(F)cc3F)c2)C1 (centres undefined)	?	?	0	-	-
Cc1nc2scc(CC(=O)N3CCCCC3)n2c(=O)c1-c1cc(C)n(-c2ccc(F)cc2)n1	0	0	0	0	0
O=C(Nc1cccc(F)c1)N1C[C@@H]2C[C@H](C1)c1ccc(-c3cccc(C(F)(F)F)c3)c(=O)n1C2	?	0	0	0	0
O=C(NCCc1ccccc1)N1CCc2nnc(C3CC3)n2CC1	0	0	0	-	-
COc1ccc(C2(C(=O)N3CCC4(CCC4OC)CC3)CC2)cc1 (centres undefined)	0	0	0	0	0
CCc1nc2c(c(-c3ccc(Cl)cc3)n1)CN(Cc1ccccc1)CC2	17.8µM	10µM	0	0	0
COCCNC(=O)c1cccc(-c2ccc(OC)nn2)c1	0	0	-	-	-
CCc1ccc(NC(=O)c2ccc3c(c2)N(CC)C2CCCCCN2C3=O)cc1 (centres undefined)	18µM	28µM	0	?	0
COC(=O)[C@H](NC(=O)[C@@H]1[C@@H](NC(=O)Nc2ccc(F)cc2F)CCN1C(=O)c1cnccn1)C(C)C	0	0	0	0	0
CCn1nccc1C(=O)N1C[C@@H](COCC2CC2)[C@H](c2ccncc2)C1	0	0	0	0	0
O=C(c1ccccc1Cl)N1CCC(N2CCCCCC2=O)CC1	0	0	0	0	0
CN1CCOc2c(C(=O)NCc3cccnc3)cc(-c3ccccc3)cc21	?	?	0	0	0
COc1ccc(-c2cn(C)c(=O)n3cc(COc4ccc(Cl)cc4)nc23)c(C)c1	?	10µM	0	0	0
O=C(Nc1cccc(F)c1)N1Cc2[nH]cnc2C[C@H]1c1nc(-c2ccccc2)no1	71µM	?	?	0	0
CC(C)c1ccccc1OCC(=O)c1ccc2c(c1)N(CC(=O)N1CCCC1)C(=O)CO2	39.8µM	0	0	0	0
SMILES	HEK293 tox	NIH3T3 tox	GPT2 inhibitor	Luciferase inh	hNpr1 antagonist
CN1CC(=O)N(C2CCCNCC2)Cc2c(NCc3ccccn3)ncnc21 (centres undefined)	0	0	0	-	-
C=CCOc1c(OC)ccc2c1CN(C1CCCC1)C(=O)CCN2CC(O)Cc1ccccc1 (centres undefined)	45µM	?	-	-	-
Cc1ccc(NC(=O)CC2CCCN(c3cnn(CC4CC4)c(=O)c3)C2)cc1 (centres undefined)	0	?	0	0	0
O=C1CCC(CNC(=O)c2nc(-c3ccccc3)cc3[nH]ccc23)N1 (centres undefined)	0	?	0	0	0
O=C(OCc1ccccc1)N1CCOCC12CCN(Cc1ccccc1F)CC2	?	?	0	0	0
CC(NC(=O)C1CCN(C(=O)c2ncn3c2COC(c2ccc(Cl)cc2)C3)CC1)c1ccccc1 (centres undefined)	0	0	0	0	0
CC1(c2ccccc2)N(Cc2ccccc2F)C(=O)OC12CCN(C(=O)Cc1ccc(O)cc1)CC2 (centres undefined)	?	22.4µM	0	0	0
O=C(NCc1ccccc1Cl)c1nc2sccn2c1-c1cccc(C(F)(F)F)c1	25.1µM	?	0	-	-
CCn1ccnc1CN1CCCC1C(=O)Nc1ccc(-c2cccc(F)c2)cc1 (centres undefined)	35µM	?	0	0	0

High-throughput results deposited in PubChem by National Center for Advancing Translational Sciences (NCATS).
